One assay addresses Albumin (Bos taurus) (UniProt P02769). In words: bovine serum albumin binders on microarray, profiling panel, artefact control for SMM control protein annotation, biochemical, small-molecule microarray, Alexa647 label, 635/667 nm fluorescence (AID 1118).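 Further: score merges 667 nm emission intensity and signal-to-noise per printed compound spot.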 Particulars: BSA-A647 binding, fluorescence 635 nm, higher = more signal.
The nature of assay [1]: small-molecule microarray binders of probe aXIP, primary screen, biochemical, NeuroSMM set, 635/667 nm fluorescence (AID 1119).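 Further: probe is the protein aXip251-270 applied at 1 µg/mL to compound-printed slides; binding of probe to printed compounds measured as 667 nm fluorescence plus signal to noise.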 Particulars: higher = more signal, called active from +8 up or from −8 down.
Assay [2] in a line: small-molecule binders of probe aNOTCH3, primary screen, biochemical, small-molecule microarray, 635/667 nm fluorescence (AID 1120).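 Further: probe is a biotin-tagged antibody raised against NOTCH3 rather than NOTCH3 protein; score merges spot fluorescence near 667 nm with spot signal to noise.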 Particulars: higher = more signal.
Assay [3] in a line: small-molecule binders of probe aNOTCH2, primary screen, biochemical, small-molecule microarray, 635/667 nm fluorescence (AID 1121).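 Further: score merges feature fluorescence read at 667 nm with its signal to noise.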 Particulars: higher = more signal.
The target in assay [4] is Carbonic anhydrase 2 (Homo sapiens) (UniProt P00918). In words: CAII small-molecule binders, profiling panel, biochemical, small-molecule microarray, Alexa647-labelled CAII (AID 1122). The conditions noted are these: CAII-A647 binding fluorescence, higher = more signal.
The nature of assay [5]: COS7 lysate on small-molecule microarray, probe aHis, 635 nm (AID 1123).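 Further: z-score combines 667nm fluorescence intensity with signal-to-noise per printed compound spot.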 Particulars: COS7 cell lysate, fluorescence, higher = more signal.
The nature of assay [6]: compound binding in COS7 lysate, probe aLAP1, primary screen, cell lysate, small-molecule microarray (AID 1124).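 Further: lysate comes from COS7 cells expressing LAP1 and is applied at 0.3 µg/mL; score merges spot fluorescence near 667 nm with signal-to-noise over triplicate slides.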 The conditions noted are these: probe aLAP1, fluorescence, higher = more signal.
The subject of another assay is Sam68 (KHDRBS1). In words: Sam68 small-molecule binders, primary screen, biochemical, small-molecule microarray, 635 nm fluorescence (AID 1125).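 Further: score merges 667 nm channel intensity with signal to noise over triplicate slides.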 Particulars: small-molecule microarray binding, higher = more signal.
In assay [7] the test system is Chordin-like protein 2 (CHRDL2). In words: CHRDL2 small-molecule binders, primary screen, biochemical, small-molecule microarray, 635 nm fluorescence (AID 1126).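 Further: printed compound slides probed with Chrdl2 protein at 4 µg/mL for 1 h at 4 C; score merges 667 nm emission intensity with signal to noise over three replicate slides.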 The conditions noted are these: small-molecule microarray binding, fluorescence 635 nm; higher = more signal.
The target in assay [8] is Concanavalin-A (Canavalia ensiformis) (UniProt P02866). In words: ConA small-molecule binders, primary screen, artefact control for SMM control protein annotation, biochemical, small-molecule microarray, Alexa647 label, 635 nm (AID 1127).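 Further: z combines 667 nm emission intensity with signal-to-noise across three replicate slides.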 The conditions noted are these: ConA-A647 binding fluorescence, higher = more signal.
Sequence of Concanavalin-A (Canavalia ensiformis) (P02866 whole entry, looked up): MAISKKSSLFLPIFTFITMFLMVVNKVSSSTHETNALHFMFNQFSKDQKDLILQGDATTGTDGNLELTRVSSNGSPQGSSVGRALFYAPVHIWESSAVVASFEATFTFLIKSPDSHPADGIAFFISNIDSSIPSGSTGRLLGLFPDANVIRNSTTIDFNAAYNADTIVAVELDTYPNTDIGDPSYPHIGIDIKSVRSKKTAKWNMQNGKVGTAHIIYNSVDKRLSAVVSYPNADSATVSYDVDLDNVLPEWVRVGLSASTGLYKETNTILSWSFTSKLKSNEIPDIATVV
Assay [9] in a line: anti-His antibody binders, primary screen, artefact control for SMM control protein annotation, biochemical, small-molecule microarray, 635 nm fluorescence (AID 1128).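 Further: score merges feature fluorescence with signal-to-noise for each printed compound spot.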 Particulars: anti-His Alexa647 antibody binding, higher = more signal.
In assay [10] the test system is Human papillomavirus type 1a E7 protein (residues 1-88). In words: HPV1a E7 small-molecule binders, primary screen, biochemical, small-molecule microarray, residues 1-88, 635 nm (AID 1129). Particulars: small-molecule microarray binding, fluorescence 635 nm; higher = more signal.
Assay [11] deals with Focal adhesion kinase 1 (Homo sapiens) (UniProt Q05397). In words: small-molecule microarray binders of FAK, primary screen, biochemical, 635/667 nm fluorescence, BSA, DTT (AID 1130).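 Further: composite of spot emission at 667 nm and signal to noise over triplicate slides.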 Particulars: PTK2 binding, 635 nm fluorescence, higher = more signal.
Sequence of Focal adhesion kinase 1 (Homo sapiens) (Q05397 whole entry, looked up): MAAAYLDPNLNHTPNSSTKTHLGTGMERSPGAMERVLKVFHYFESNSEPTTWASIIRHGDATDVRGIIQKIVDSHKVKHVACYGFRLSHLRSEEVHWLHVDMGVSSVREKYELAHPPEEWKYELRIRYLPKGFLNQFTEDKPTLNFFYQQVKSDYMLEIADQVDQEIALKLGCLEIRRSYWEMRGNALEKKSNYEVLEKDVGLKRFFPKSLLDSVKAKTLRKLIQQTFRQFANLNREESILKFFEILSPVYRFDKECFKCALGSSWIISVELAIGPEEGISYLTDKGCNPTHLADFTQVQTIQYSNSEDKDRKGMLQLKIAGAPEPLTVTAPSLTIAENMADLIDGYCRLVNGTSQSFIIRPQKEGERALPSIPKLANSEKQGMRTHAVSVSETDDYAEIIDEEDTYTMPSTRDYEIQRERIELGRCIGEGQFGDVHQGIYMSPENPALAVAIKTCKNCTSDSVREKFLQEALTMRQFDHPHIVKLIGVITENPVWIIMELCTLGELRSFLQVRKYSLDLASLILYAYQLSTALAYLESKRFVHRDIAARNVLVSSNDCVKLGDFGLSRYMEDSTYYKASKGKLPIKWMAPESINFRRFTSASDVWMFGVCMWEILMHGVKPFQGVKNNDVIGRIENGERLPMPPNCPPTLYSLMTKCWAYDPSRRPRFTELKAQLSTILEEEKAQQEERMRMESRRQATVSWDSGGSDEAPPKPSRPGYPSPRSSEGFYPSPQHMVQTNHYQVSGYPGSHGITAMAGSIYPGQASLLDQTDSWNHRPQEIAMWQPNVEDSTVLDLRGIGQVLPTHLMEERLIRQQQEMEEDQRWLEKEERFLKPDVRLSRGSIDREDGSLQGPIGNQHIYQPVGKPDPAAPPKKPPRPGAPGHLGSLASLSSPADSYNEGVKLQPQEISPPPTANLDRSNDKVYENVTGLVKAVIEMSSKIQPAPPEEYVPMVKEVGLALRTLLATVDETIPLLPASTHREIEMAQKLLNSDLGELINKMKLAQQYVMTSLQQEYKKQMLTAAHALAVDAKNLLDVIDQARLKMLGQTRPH
The subject of assay [12] is Fibrinogen (Alexa647-labelled). Put plainly: fibrinogen binders on compound microarrays, profiling panel, artefact control for SMM control-protein annotation, biochemical, small-molecule microarray, 635/667 nm fluorescence (AID 1131).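 Further: z-score merges 667 nm fluorescence with per-spot signal-to-noise over triplicate slides.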 Particulars: fibrinogen-A647 binding fluorescence, higher = more signal.
The target in assay [13] is Follistatin (Homo sapiens) (UniProt P19883). Put plainly: follistatin binders on small-molecule microarrays, primary screen, biochemical, small-molecule microarray, 635/667 nm fluorescence (AID 1132). Particulars: FST binding, 635 nm fluorescence, higher = more signal.
Sequence of Follistatin (Homo sapiens) (P19883 whole entry, looked up): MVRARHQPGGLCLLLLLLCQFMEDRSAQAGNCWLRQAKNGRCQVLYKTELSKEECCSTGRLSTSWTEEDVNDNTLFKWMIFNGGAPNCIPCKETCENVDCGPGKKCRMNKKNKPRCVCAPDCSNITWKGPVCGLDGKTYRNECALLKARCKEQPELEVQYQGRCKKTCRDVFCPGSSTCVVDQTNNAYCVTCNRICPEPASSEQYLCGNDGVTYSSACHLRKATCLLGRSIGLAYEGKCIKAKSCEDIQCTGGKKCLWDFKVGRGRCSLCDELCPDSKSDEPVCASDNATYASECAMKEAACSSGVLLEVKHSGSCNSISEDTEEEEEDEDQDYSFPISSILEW
The target in assay [14] is Fibroblast growth factor 2 (Homo sapiens) (UniProt P09038). Put plainly: FGF2 binders on small-molecule microarrays, primary screen, biochemical, small-molecule microarray, 635/667 nm fluorescence (AID 1133). Particulars: small-molecule microarray binding, FGF2, fluorescence 635/667; higher = more signal.
Sequence of Fibroblast growth factor 2 (Homo sapiens) (P09038 whole entry, looked up): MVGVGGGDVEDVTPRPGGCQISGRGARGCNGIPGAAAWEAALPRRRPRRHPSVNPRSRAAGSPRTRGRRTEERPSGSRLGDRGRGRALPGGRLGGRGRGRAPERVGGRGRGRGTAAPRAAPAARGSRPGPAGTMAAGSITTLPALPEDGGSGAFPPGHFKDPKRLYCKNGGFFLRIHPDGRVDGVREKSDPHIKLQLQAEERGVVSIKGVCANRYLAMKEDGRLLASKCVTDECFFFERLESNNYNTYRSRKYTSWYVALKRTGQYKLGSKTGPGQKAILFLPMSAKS
The nature of assay [15]: mitochondrial membrane potential change in A549 cells, profiling panel, cell-based, JC-1 fluorescence, basal, 24 h, 100 nL (AID 1138).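 Further: A549 lung adenocarcinoma cells under basal conditions with no added stimulus; test concentration not given here.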 The conditions noted are these: higher = more signal.
The subject of another assay is Lefty1. Put plainly: Lefty1 binders on small-molecule microarrays, primary screen, biochemical, small-molecule microarray, 635/667 nm fluorescence (AID 1139). The conditions noted are these: small-molecule microarray binding, fluorescence 635/667; higher = more signal.
For assay [16], the system named is wheat germ agglutinin (Triticum aestivum), Alexa647-labelled. Put plainly: wheat germ agglutinin binders on compound microarrays, profiling panel, artefact control for SMM control-protein annotation, biochemical, small-molecule microarray, 635/667 nm fluorescence (AID 1140).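 Further: score merges 667 nm feature emission with signal to noise over triplicate slides.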 Particulars: WGA-A647 binding, 635 nm fluorescence, higher = more signal.
The target in assay [17] is Luciferin 4-monooxygenase (Photinus pyralis) (UniProt P08659). Put plainly: firefly luciferase enzyme inhibitors, primary screen, biochemical, luminescence, purified enzyme, 2006 set (AID 1141).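 Further: cell-free assay with purified firefly luciferase at 100 ng per well in PBS; test concentration not given here.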 The conditions noted are these: SteadyGlo luminescence, 30 min, higher = more signal, called active from +8 up or from −8 down.
Sequence of Luciferin 4-monooxygenase (Photinus pyralis) (P08659 whole entry, looked up): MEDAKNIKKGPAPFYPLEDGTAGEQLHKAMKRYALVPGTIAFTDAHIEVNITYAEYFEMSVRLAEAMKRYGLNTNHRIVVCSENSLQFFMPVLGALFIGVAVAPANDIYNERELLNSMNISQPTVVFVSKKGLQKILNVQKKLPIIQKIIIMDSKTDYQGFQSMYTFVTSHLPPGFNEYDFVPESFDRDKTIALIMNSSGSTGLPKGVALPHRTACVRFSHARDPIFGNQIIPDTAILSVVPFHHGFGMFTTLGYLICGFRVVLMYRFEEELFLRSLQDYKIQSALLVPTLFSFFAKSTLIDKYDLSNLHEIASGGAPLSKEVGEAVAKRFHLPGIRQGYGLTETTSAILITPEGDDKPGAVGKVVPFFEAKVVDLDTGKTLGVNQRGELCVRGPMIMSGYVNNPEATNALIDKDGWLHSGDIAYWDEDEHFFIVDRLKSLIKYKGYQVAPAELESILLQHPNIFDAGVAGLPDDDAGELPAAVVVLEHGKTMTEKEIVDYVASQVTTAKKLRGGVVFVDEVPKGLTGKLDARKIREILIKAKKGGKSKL

The text below walks through data of PubChem BioAssay.

The source made the active and inactive calls.

Sequence of Albumin (Bos taurus) (P02769 whole entry, looked up): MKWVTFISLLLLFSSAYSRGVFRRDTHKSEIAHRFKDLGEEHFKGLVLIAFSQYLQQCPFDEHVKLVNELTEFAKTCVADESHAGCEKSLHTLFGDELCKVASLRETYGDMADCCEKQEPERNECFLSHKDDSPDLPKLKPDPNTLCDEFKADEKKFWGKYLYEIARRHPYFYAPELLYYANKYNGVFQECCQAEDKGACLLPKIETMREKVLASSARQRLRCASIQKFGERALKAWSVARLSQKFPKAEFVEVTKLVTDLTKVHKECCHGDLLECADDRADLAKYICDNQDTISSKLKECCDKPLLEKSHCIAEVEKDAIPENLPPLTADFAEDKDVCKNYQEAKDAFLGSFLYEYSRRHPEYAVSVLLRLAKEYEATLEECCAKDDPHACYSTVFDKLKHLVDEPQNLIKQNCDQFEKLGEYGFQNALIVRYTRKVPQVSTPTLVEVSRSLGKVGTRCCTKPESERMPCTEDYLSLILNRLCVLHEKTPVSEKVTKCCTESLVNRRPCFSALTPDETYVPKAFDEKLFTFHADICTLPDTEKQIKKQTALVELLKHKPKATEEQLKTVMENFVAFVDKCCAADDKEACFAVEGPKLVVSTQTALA

As to `COC(=O)[C@@H]1CC[C@H](C)[C@@H](c2ccc(C)cc2)N1C(=O)c1ccc(C=NOC(C)CN2CCCCc3nc(C)c(C)cc32)cc1` (stereo not given in full), the composite z-score is 0.594 in the assay with Albumin (Bos taurus); 0.0916 in assay [2]; -0.0707 in assay [3]; -0.0862 in [4]; 0.125 in assay [5]; 0.388 in assay [6]. For the same molecule, the composite z-score with Sam68 (KHDRBS1) is 0.0689; in assay [7], 0.62; in [8] it was 0.951; in assay [9] it was 0.444; in assay [10] it was -0.732; in assay [11] it was 0.0369. The composite z-score was found to be 0.469 in assay [12]; 0.114 in assay [13]; 0.222 in assay [14]; 0.847 in the assay with Lefty1; 0.0329 in [16]. Also, the composite Z-score in [1] was -0.317 (inactive). Besides, the z-score is 2.32 in assay [15] and 0.662 (inactive) in assay [17].

On to `CC(C)CON=C1C[C@@H](O)[C@@H](O)[C@@H]2[C@@H]3C(=O)N(C[C@@H]4CCCO4)C(=O)[C@@H]3CC[C@H]12`, for which the composite z-score in the assay with Albumin (Bos taurus) is -0.3; in assay [2], -0.101; in assay [3], -0.0659; in [4], 0.0765; in assay [5] it was 0.737; in [6] it was -0.193. The composite z-score with Sam68 (KHDRBS1) was 0.697; in [7], -0.0163; in assay [8] it was 0.12; in [9], 0.361; in assay [10], 0.625; in [11], 0.0201. The composite z-score in assay [12] came to 0.286; in assay [13] it was 0.268; in [14] it was 0.911; in the assay on Lefty1, 0.541; in assay [16], 0.0098. Moreover, the composite Z-score in assay [1] is -0.311 (inactive). The z-score in [15] is -0.786; in [17], 1.01 (inactive).

In the case of `CC(=O)OC[C@H]1O[C@@H](ON=C(C)CCN2CCc3nc(-c4ccccc4)c(-c4ccccc4)cc3C2)[C@H](OC(C)=O)[C@@H](OC(C)=O)[C@@H]1OC(C)=O`, the composite z-score in the assay with Albumin (Bos taurus) is 0.507; in assay [2] it was 0.12; in assay [3], -0.156; in assay [4], 0.16; in assay [5] it was 0.614; in [6] it was 0.717. The composite z-score was 1.3 with Sam68 (KHDRBS1); 0.346 in assay [7]; 0.878 in assay [8]; -0.116 in [9]; 1.11 in assay [10]; 0.276 in [11]. The composite z-score in assay [12] turned out to be 0.867; in assay [13] it was 0.992; in assay [14], 1.19; with Lefty1, 0.699; in [16], 0.491. Also, in [1], the composite Z-score is -0.0295 (inactive). In addition, the z-score in assay [15] was 1.13; in [17], 0.93 (inactive).

In the case of `COc1ccc(-c2nc3c(c4c2C[C@H](C)OC4)CN(CCC(C)C)CC3)cc1`, the composite z-score with Albumin (Bos taurus) is 0.556; in assay [2] it was -0.166; in [3], -0.0167; in assay [4] it was 0.441; in assay [5], 0.455; in [6] it was -0.177. Besides, the composite z-score turned out to be 1.23 with Sam68 (KHDRBS1); 0.348 in assay [7]; 0.928 in assay [8]; 0.998 in assay [9]; 1.14 in assay [10]; 0.233 in assay [11]. Besides, the composite z-score was 0.809 in [12]; 0.653 in [13]; 0.491 in [14]; 0.67 in the assay on Lefty1; 0.642 in assay [16]. Besides, the composite Z-score in assay [1] was 0.292 (inactive). In addition, the z-score in assay [15] was 2.72; in assay [17], -0.793 (inactive).

Regarding `CS(=O)(=O)CCOC(=O)C1=CC(CCCO)=CC(c2cccs2)N(Cc2cccc(OC(F)(F)F)c2)C=C1C(=O)OCCS(C)(=O)=O` (stereo not given), the composite z-score was 1.03 with Albumin (Bos taurus); 0.106 in [2]; -0.0358 in [3]; 0.809 in assay [4]; 1.1 in [5]; 0.678 in [6]. The composite z-score was 1.18 in the assay with Sam68 (KHDRBS1); -0.607 in assay [7]; 1.16 in assay [8]; 0.97 in assay [9]; 1.03 in assay [10]; 0.905 in [11]. The composite z-score in assay [12] worked out at 0.579; in assay [13], 0.243; in assay [14], 0.202; with Lefty1 it was 0.578; in assay [16], 1.02. In [1], the composite Z-score is 0.0987 (inactive). The z-score in assay [15] is 1.64; in assay [17], -2.01 (inactive).
